Inhibition data for 58 molecules are collected here from PubChem BioAssay AID1259397 (Fisher Drug Discovery Resource Center, 2018).

“And” between values parts separate entries of the source, which are not always exact repeats. Identical values can stand only once. The campaign covered roughly 130,000 compounds. About 230 (0.18%) were called active. The sample holds actives, similar compounds and a random draw of the others, so the mix is not that of the screen.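 The calls were made as follows: active = inhibition of cGAS enzyme activity at or above 60%; inactive = the rest.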

For this assay, the target named is Cyclic GMP-AMP synthase (Mus musculus) (UniProt Q8C6L5). Briefly: inhibitors of Mus musculus cyclic GMP-AMP synthase, initial high-throughput assay, cell-free, RapidFire MS (AID 1259397).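 Also: enzyme stimulated by 45 bp dsDNA with ATP and GTP substrates; cGAMP share of summed cGAMP plus half ATP and half GTP signals.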 The conditions noted are these: recombinant mouse cGAS, cGAMP by RapidFire MS; at 12.5 µM; active compounds read high.
Sequence of Cyclic GMP-AMP synthase (Mus musculus) (Q8C6L5 whole entry, looked up): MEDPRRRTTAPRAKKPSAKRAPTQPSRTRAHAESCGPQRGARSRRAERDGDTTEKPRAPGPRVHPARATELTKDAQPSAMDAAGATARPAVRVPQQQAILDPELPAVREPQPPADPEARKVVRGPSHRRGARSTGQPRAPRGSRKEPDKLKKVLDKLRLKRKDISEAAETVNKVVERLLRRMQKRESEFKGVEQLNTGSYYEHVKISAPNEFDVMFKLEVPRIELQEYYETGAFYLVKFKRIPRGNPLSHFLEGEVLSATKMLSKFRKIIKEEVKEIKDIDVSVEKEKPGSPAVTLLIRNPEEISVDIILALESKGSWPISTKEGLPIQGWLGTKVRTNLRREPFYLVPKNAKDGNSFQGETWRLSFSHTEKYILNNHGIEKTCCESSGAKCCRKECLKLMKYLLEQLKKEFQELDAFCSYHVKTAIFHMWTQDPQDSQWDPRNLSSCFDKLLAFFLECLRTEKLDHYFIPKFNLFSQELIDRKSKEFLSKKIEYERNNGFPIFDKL
`O=C(Nc1ccccc1Cl)C(=O)N1CCC2(CC1)C(=O)Nc1ccccc12`: the inhibition (in general, the relative decrease from the control value, in per cent) is -33.1% (inactive).
Turning to `Cn1nnnc1SCCNC(=O)c1ccc2oc(Cc3ccccc3)nc2c1`, the inhibition is 3.65% (inactive).
Take `O=C(NCCC(F)(F)F)c1csc(N2CCN(Cc3ccccc3)C2=O)n1`: the inhibition is -6.72% (inactive).
For `COc1cccc(N2C[C@@H]3C[C@@H](c4cccs4)N4CCC[C@@]34C2=O)c1`, the inhibition is -6.87% (inactive).
Turning to `CCCN1C(=O)CCc2cc(NC(=O)COC)ccc21`, the inhibition is -1.31% (inactive).
With `O=C1CN(c2ccc(NC(=O)c3ccc4c(c3)COC4)cc2)CCN1`, the inhibition was -2.78% (inactive).
The same measure for `CCc1ccc(NC(=O)C(C)n2cc(C(F)(F)F)ccc2=O)cc1` (stereo not drawn): -4.23% (inactive); for `COC(=O)C[C@H]1[C@]2(C)C[C@@]34OC5(C)OC6(C(OC(C)=O)[C@@]3(OC(C)=O)[C@H]2OC(C)=O)C2CC(=O)O[C@@H](c3ccoc3)[C@]2(C)CCC6(O5)[C@]14C` (stereo partly drawn): 1.62% (inactive); for `CCC(C(=O)N1CC=CCC1)n1cc(C(C)=O)c2ccccc21` (stereo not drawn): -14.3% (inactive).
For `COc1cc(CNC(C)(C)CO)ccc1OCC(=O)Nc1ccc(C)cc1` the value was -4.89% (inactive); for `COC(=O)NC(C)C(=O)NCc1cccnc1Oc1c(C)cccc1C` (stereo not drawn), -19.5% (inactive).
For `O=C(CCn1c(=O)oc2cc(Cl)ccc21)N1CCN(c2ccccc2Cl)CC1` the value was -7.84% (inactive); for `O=C(O)c1cc(-c2ccccc2)nn1-c1ccc(Cl)cc1`, -1.5% (inactive).
Take `CC(C)c1cc(C2CCN(C(=O)CN3CCOC3=O)CC2)[nH]n1`: the inhibition was -25.2% (inactive).
For `CCN(CC(=O)NC(C)(C)C)c1cc(Cl)nc(N)n1`, the inhibition was -6.72% (inactive).
As for `Cc1cc(-n2cnnc2)ncc1-c1ccc(O)cc1`, the inhibition is -7.05% (inactive).
For `O=C(CC1CSc2nccc(=O)n21)Nc1ccc(Oc2ccccc2)cc1` (stereo not drawn) the value was -4.45% (inactive); for `O=c1oc2c(CN3CC4CC(C3)c3cccc(=O)n3C4)c(O)ccc2cc1-c1nc2ccccc2s1` (stereo not drawn), -0.297% (inactive); for `NC(=O)Cn1nnc(-c2ccccc2Br)n1`, -12.5% (inactive).
Regarding `CCNC(=O)c1cc(Cl)ccc1NS(=O)(=O)c1cn[nH]c1`, the inhibition was -6.14% (inactive).
With `Cc1ccc(NC(=O)CN2CCCN(c3ccc(C(F)(F)F)cn3)CC2)cc1`, the inhibition was -2.92% (inactive).
The same measure for `CC(C)C1CN(C(=O)CCn2cncn2)CCCN1Cc1ccc(F)cc1` (stereo not drawn): -18% (inactive).
For the molecule `Cc1ccc(-c2nc(CCNC(=O)c3cccc(C)c3)cs2)cc1`, the inhibition is 5.19% (inactive).
For the molecule `CCC(c1ccccc1)C1(O)OC(=O)c2ccccc21` (stereo not drawn), the inhibition is -3.91% (inactive).
The same measure for `N#Cc1ccc(NC(c2ccccc2)c2ccccn2)nc1` (stereo not drawn): 9.13% (inactive); for `CN(C)CCNc1cc(-c2n[nH]c(C(F)(F)F)n2)c2cc[nH]c2n1`: -6.32% (inactive); for `CCC(CC)S(=O)(=O)NC(=O)c1c(C)nn(CC)c1Cl`: -36.3% (inactive).
The same measure for `CCCOc1ccc(C(=O)NNC(=O)c2ccc[nH]c2=O)cc1`: 2.97% (inactive); for `COc1ccc(OC)c(NC(=O)C(C)N2CCN(Cc3ccc(Cl)s3)CC2)c1` (stereo not drawn): -4.59% (inactive).
For the molecule `Cc1ccc(C)c(C=C2SC(N3CCOCC3)=NC2=O)c1`, the inhibition was -2.54% (inactive).
On to `CCCCOC1CC(N(C)Cc2ccc(S(=O)(=O)N(C)C)o2)C1(C)C` (stereo not drawn), for which the inhibition is -31.6% (inactive).
For the molecule `CN(C)/C=C(\C(=O)c1ccc(Cl)c(Cl)c1)c1nnnn1-c1ccccc1`, the inhibition is -2.94% (inactive).
Consider `CC(Cn1ccnc1)NS(=O)(=O)c1ccccc1` (stereo not drawn), for which the inhibition is -2.43% (inactive).
Turning to `Cc1c(C(=O)NCc2cccc([N+](=O)[O-])c2)sc(=O)n1CCc1ccccc1`, the inhibition is -3.1% (inactive).
For `COc1ccc(NC2CCCN(c3nc(C(F)(F)F)nc(C)c3C)C2)cc1` (stereo not drawn) the value was -21.1% (inactive).
For the molecule `Cc1ccc(-c2cnc(C(O)c3cccc(C)c3C)[nH]2)cc1` (stereo not drawn), the inhibition is -3.19% (inactive).
For `Cc1cn2c3c(=O)n(CCc4ccccc4)c(=O)n(C)c3nc2n1CCOCCO` the value was -7.78% (inactive).
On to `COc1ccc(NC(=O)CCC2CCN(Cc3ccc(SC)cc3)CC2)c(OC)c1`, for which the inhibition is -5.25% (inactive).
With `COc1ccccc1-c1n[nH]c(=S)n1-c1ccc(C)cc1`, the inhibition is -2.19% (inactive).
Consider `Cc1cccc(Nc2ncccc2C(=O)NCc2ccccn2)c1C`, for which the inhibition is 1.13% (inactive).
The same measure for `COc1cc(C)c(CN2CCN(C(=O)C3=COCCO3)CC2)cc1OC`: 0.561% (inactive); for `CCC(N)(C(=O)OC)c1ccccc1` (stereo not drawn): -5.42% (inactive).
For the molecule `CCN(Cc1ccccc1)C(=O)COC(=O)c1cccc(O)c1`, the inhibition is 5.18% (inactive).
For `O=S(=O)(NCc1ccccc1)NCc1csc(-c2cnccn2)n1` the value was -34.7% (inactive); for `FC(F)C(F)(F)C(F)(F)C(F)(F)CNCc1ccco1`, 6.11% (inactive).
With `CN(Cc1nc(-c2ccc(Br)s2)no1)c1nccs1`, the inhibition is -1.14% (inactive).
In the case of `CN(C(=O)c1ccc(=O)[nH]n1)C1c2ccccc2-c2ccccc21`, the inhibition was -2.89% (inactive) and -15.8% (inactive).
Regarding `Cn1ccnc1CN(C(=O)c1scc2c1CCCC2)C1CC1`, the inhibition is -27.6% (inactive).
For `CCn1ccc(C(=O)NCc2cccnc2Oc2ccc(C)nc2)n1` the value was 4.9% (inactive).
Turning to `CC(C)Nc1ncc(C(=O)N(Cc2ccco2)C(C)C(C)C)cn1` (stereo not drawn), the inhibition was -1.04% (inactive).
As for `O=C1COCc2ccc(-c3cccnc3)cc2N1CC1CC1`, the inhibition was -11.8% (inactive).
Regarding `O=C(CSc1nnc(-c2ccco2)o1)NC1CC1`, the inhibition is -7.76% (inactive).
The same measure for `CCCNC(=O)C1(C)CCCN(Cc2c(C)nn(-c3ccccc3)c2C)C1` (stereo not drawn): -6.24% (inactive); for `COc1ccccc1CCc1nnc(CCC(=O)NC(C)CCn2cccn2)o1` (stereo not drawn): 2.62% (inactive).
Turning to `COc1ccc(OC)c(C2CCCN2Cn2nc(-c3ccccc3F)n(C)c2=S)c1` (stereo not drawn), the inhibition was -6.22% (inactive).
As to `CN(Cc1ccc(Br)s1)C(=O)CSCc1ccc(C#N)cc1`, the inhibition is 7.87% (inactive).
Turning to `COc1ccccc1CNC(=O)CC1C(=O)NCCN1Cc1ccccc1C` (stereo not drawn), the inhibition was -7.58% (inactive).
As for `Cc1ccc(NS(=O)(=O)c2ccccc2C(F)(F)F)cc1C`, the inhibition is -9.68% (inactive).
